Bioassay records deposited in PubChem BioAssay by several laboratories.
CHOP inhibitor: inhibitors of CHOP promoter induction, primary screen, cell-based, unfolded protein response, luciferase reporter; 220,000 compounds, 3.8% hits; CHO-K1 CHOP-promoter luciferase, tunicamycin-induced, 15-18 h; AID 2732, 2010; inhibition, % at 10 µM;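 active = compounds that reduced the stress-induced luciferase reporter signal by more than about 70% of percent inhibition, limit read from the data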;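 also: 0% = tunicamycin plus vehicle and 100% = wells without tunicamycin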
RAM network inh: inhibitors of the yeast RAM network, primary screen, dse1pr::URA3 reporter, 5-FOA selection; S. cerevisiae dse1pr::URA3 reporter, 5-FOA growth OD615, 2 d; analog-sensitive cbk1-as2 kinase mutant strain; inhibition, % at 50 µM; 190,000 compounds, 1.8% hits; AID 868, 2007;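 active = inhibition above a set limit, 3 SD over mean compound inhibition, cut at about 8.4% in these data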;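 also: 0% = DMSO-only wells with no growth and 100% = 10 µM 1-NA-PP1 full growth; inhibition rescues growth on 5-FOA so higher OD means more RAM inhibition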
Lmaj promast: Leishmania major promastigote growth inhibition, primary screen | Leishmania major promastigotes, resazurin fluorescence viability | inhibition, % at 10 µM | 200,000 compounds, 9% hits | AID 1063, 2008; in the data active = inhibition above about 50%;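 also: promastigotes grown with compound for 44 hours at 28 °C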
WT yeast gro inh: growth inhibition of WT strain, primary screen, mitochondrial fusion inhibitor project, WT and mutant strains, chemical genetic. AID 1362, 2008. 190,000 compounds, 2.1% hits. mitochondrial fusion phenotypic screen. inhibition, % at 10 µM; in the data active = inhibition above about 58%; tested in S. cerevisiae
* marks the source's active call; other numbers are inactive results; x = no result shown; ! = a repeat was not active. Rows were chosen to be rich in hits. Some 13% of all compounds tested hit in one or more screens of this group.

SMILES	CHOP inhibitor	RAM network inh	Lmaj promast	WT yeast gro inh
COc1ccccc1/C=C/C(=O)N1CCOCC1	21.0	0.7	-1.1	7.2
O=C(NC1CCC(O)CC1)c1ccc(-c2ccc([N+](=O)[O-])cc2)o1 (stereo unspecified)	-7.4	x	x	x
COc1cc(CNCCO)cc(Br)c1OCc1ccccc1Cl	-30.1	-1.1	99.8*	78.6*
CN(C(=O)c1ccc2c(c1)C(=O)N(CCC1=CCCCC1)C2=O)C1CCCCC1	99.2*	5.6	10.6	42.0
CCOCCCNS(=O)(=O)c1ccc(NC(=O)N2c3ccccc3Sc3ccccc32)cc1	-27.2	2.7	99.9*	29.4
O=C(/C=C/c1ccccc1)NC(=S)NNC(=O)c1cccnc1	51.6	0.7	55.5*	-3.2
CN1CCC(N(C)C(=O)c2sc3cc(F)ccc3c2Cl)CC1	-2.8	0.5	90.4*	1.3
CSc1nnc(C(C)c2ncc(C(F)(F)F)cc2Cl)n1C (stereo unspecified)	14.6	0.0	-8.2	5.2
Cc1ccc(NC(=S)NCCN2CCOCC2)cc1F	-2.6	0.8	-4.4	12.4
Cc1c(C#N)c(NC(=O)c2cccc(Cl)c2)n(Cc2ccccc2)c1C	27.4	3.1	1.8	-2.0
CSc1cccc(NC(=O)CN(c2cc(C)ccc2C)S(C)(=O)=O)c1	59.8	0.7	19.2	1.5
CCOC(=O)C1=C(CSc2nc3ccccc3s2)NC(=O)NC1c1cccc([N+](=O)[O-])c1 (stereo unspecified)	78.0*	7.2	11.1	11.8
CC(=O)N1CCC(=NNc2ccnc3cc(Cl)ccc23)CC1	-12.7	1.2	85.8*	26.8
NC(=NC(=O)c1ccc(OCC(F)(F)F)nc1)c1ccc(Cl)cc1	81.7*	x	x	x
Cc1cccc(N2CCN(C(=O)C3CCCN(S(=O)(=O)c4cccc5cccnc45)C3)CC2)c1C (stereo unspecified)	x	x	x	14.8
C/C(=N\NC(=O)CNC(=O)C(c1ccccc1)c1ccccc1)c1ccc(C(C)(C)C)cc1	86.3*	1.9	2.1	-6.4
Cc1cccc2c1[nH]c1nc(N/N=C\c3ccco3)nnc12	85.3*	0.8	61.0*	-0.3
Cc1ccc(CN2CCN(/N=C/c3cc([N+](=O)[O-])ccc3Cl)CC2)cc1	24.1	0.2	8.2	27.8
COc1ccc(CN2CCNC(=O)C2CC(=O)N2CCCCO2)cc1OC (stereo unspecified)	27.7	0.4	-1.5	2.9
CCC(Br)C(=O)Nc1ccc(OC)cc1 (stereo unspecified)	18.7	2.4	3.3	-3.6
c1ccc(-c2ccc(C(c3ccccc3)n3ccnc3)cc2)cc1 (stereo unspecified)	40.7	0.3	97.8*	73.4*!
CN1CCN(/N=C/c2c3ccccc3c(Cl)c3ccccc23)CC1	27.3	2.8	65.8*	96.3
CCOC(=O)C(C(=O)Nc1nccs1)C1CCCCC1 (stereo unspecified)	20.3	1.7	51.8*	-11.5
Cc1cc(C)n2cc(CSc3nncn3C)nc2n1	-12.6	-0.6	1.2	-0.9
C=CCc1ccc(OCC(O)CO)c(OC)c1 (stereo unspecified)	-1.5	1.8	0.4	13.0
SMILES	CHOP inhibitor	RAM network inh	Lmaj promast	WT yeast gro inh
O=C(Oc1cccc2c(O)cccc12)c1ccccc1	106.1*	-1.6	12.8	60.5*
Cc1c(Cl)cccc1NC(=S)N(CCCN1CCOCC1)Cc1cccs1	14.5	0.5	13.7	31.0
N/C(Cc1ccccc1)=N\OC(=O)c1cccc2ccccc12	62.8	0.0	96.6*	81.2*
CCC(c1nnnn1CS(=O)(=O)c1ccc(C)cc1)N1CCN(c2nc3ccccc3s2)CC1 (stereo unspecified)	47.6	2.7	98.3*	35.6
CCOC(=O)C1C(=O)OC(C)(C)C1C(C)C(=O)c1ccccc1 (stereo unspecified)	37.9	1.9	-2.3	-12.4
CCc1cc(-c2n[nH]c(=S)n2CC)cs1	-0.5	0.0	13.2	11.7
COc1ccc(N(C(C)C(=O)Nc2cccnc2)S(C)(=O)=O)cc1 (stereo unspecified)	4.4	-0.7	-6.3	-10.8
CCOC(=O)C(=Cc1ccc(F)cc1)C(=O)OCC	51.4	0.5	6.6	9.8
COc1cc(/C=C(\C#N)c2nc3ccc(C)cc3[nH]2)cc([N+](=O)[O-])c1O	-18.1	0.6	4.7	0.1
COc1ccc(S(=O)(=O)N(CCc2ccccc2)CC(=O)O)cc1C	1.6	-0.9	-7.5	-2.2
CCN1CCN(Cc2c(O)ccc3c2O/C(=C\C=C\c2ccccc2OC)C3=O)CC1	-4.1	-0.4	69.1*	-2.9
COc1ccc2cc3cc(C(=O)NCCN4CCN(c5ccccc5F)CC4)oc3nc2c1	53.9	0.3	27.4	16.0
Cc1ccc(C)c(NC(=O)CSc2nnc(-c3n[nH]c4ccccc34)o2)c1	8.3	0.9	59.8*	-1.9
COCCN1CCN(Cc2cn(C)nc2-c2ccc(Oc3ccccc3)cc2)CC1	4.1	x	x	x
COc1ccc(C(=O)C2CCCN(S(=O)(=O)C(C)C)C2)c(C)c1 (stereo unspecified)	-0.6	-0.2	-7.3	-5.5
CC(=O)Nc1cccc(-c2csc(Nc3ccc(C)cn3)n2)c1	5.2	-0.2	28.4	26.9
O=C(CN1CCc2ccccc2C1)Nc1ccccc1N1CCCCCC1	52.8	-0.6	30.6	61.4*
C/C(=N/NC(=O)CNC(=O)c1cccc(F)c1)c1ccc2c(c1)CCCC2	41.2	1.2	1.9	-3.1
CN(C)CCOC(=O)c1ccc2c(c1)S(=O)(=O)c1ccccc1C2=O	-1.6	x	x	x
O=C/C(=C\Nc1ccc(Cl)cn1)c1nc2ccccc2o1	7.2	1.2	-2.1	-4.9
Nc1c(S(=O)(=O)c2cccs2)c2nc3ccccc3nc2n1CCc1ccccc1	25.9	4.4	76.5*	-12.8
CCCCC(c1nnnn1CC1CCCO1)N1CCN(c2cc(Cl)ccc2C)CC1 (stereo unspecified)	43.1	1.7	43.5	59.9*
O=C(CSc1nnc(-c2cccnc2)n1CCN1CCCCC1)Nc1cccc(Cl)c1	-9.5	0.5	0.9	-11.6
CN(/N=C/c1ccc(C(C)(C)C)cc1)C1=NCCN1	-6.1	-0.9	56.3*	4.8
Cc1ccc(/C(N)=N/OC(=O)c2cc(-c3ccccc3)nc3ccccc23)cc1	43.1	0.9	-6.8	-9.7
SMILES	CHOP inhibitor	RAM network inh	Lmaj promast	WT yeast gro inh
COC(=O)c1c(NC(=O)COC(=O)CNC(=O)C2CCCCC2)sc(C)c1C	77.8*	3.8	0.1	-27.3
Cc1ccccc1OCCNc1cc(N2CCN(CCO)CC2)ccc1[N+](=O)[O-]	-3.5	-0.7	47.6	10.6
Nc1ccccc1NC1CCCCC1	-37.3	0.9	53.7*	32.0
NC(=S)N=Nc1c(O)n(Cc2ccccc2)c2ccccc12	8.9	6.5	-5.6	-6.5
Cc1ccc(S(=O)(=O)c2c(N)n(CCC(C)C)c3nc4ccccc4nc23)cc1	39.9	1.1	68.7*	-2.5
COC(=O)c1ccc(C(=O)OC)c(NC(=O)CN(C)Cc2ccccc2)c1	27.1	1.2	3.1	29.9
CCN(CC)S(=O)(=O)c1ccc(C(=O)OCC(=O)NCCN2C(=O)CSC2=O)cc1	23.2	2.6	-7.5	-4.8
Cc1ccc(-n2c(-c3c(-c4ccccc4)noc3C)n[nH]c2=S)cc1	-2.7	0.2	-0.6	-8.7
COc1ccc(-c2sc(NC(C)=O)nc2-c2ccccc2)cc1	12.4	3.0	65.9*	1.4
